# Test results published in PubChem BioAssay (EPA / NIEHS).
# Inconclusive results are not listed. Some compounds were tested as several samples or in several runs, with calls that do not always agree. Active and inactive are the calls of the source. Rule for the calls: active = hit-call score of the fitted dose curve at least 0.9, where 1 is the maximum; inconclusive = response in the unintended direction; inactive = score below 0.9.
# Columns and labels:
# [1] = molecular target: human Mitogen-Activated Protein Kinase 1 (MAPK 1), MAPK1 (gene 5594) (UniProt P28482); assay: NVS_ENZ_hMAPK1: NovaScreen (NVS) Enzymatic Assay for human Mitogen-Activated Protein Kinase 1 (MAPK 1) (AID 2283175)
# Procedure, shortened: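 Cell-free recombinant human MAPK1 enzymatic assay, fluorescence/electrophoretic mobility shift read at 1 h; loss of signal vs DMSO. Primary screen in duplicate at 25 uM; actives (e.g. ≥30% inhibition) run as concentration-response up to 50 uM.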
# [2] = molecular target: human Phosphodiesterase 4A1 (PDE4A1), PDE4A (gene 5141) (UniProt P27815); assay: NVS_ENZ_hPDE4A1: NovaScreen (NVS) Enzymatic Assay for human Phosphodiesterase 4A1 (PDE4A1) (AID 2283191)
# human Phosphodiesterase 4A1 (PDE4A1), PDE4A (gene 5141), sequence (P27815 whole entry, looked up): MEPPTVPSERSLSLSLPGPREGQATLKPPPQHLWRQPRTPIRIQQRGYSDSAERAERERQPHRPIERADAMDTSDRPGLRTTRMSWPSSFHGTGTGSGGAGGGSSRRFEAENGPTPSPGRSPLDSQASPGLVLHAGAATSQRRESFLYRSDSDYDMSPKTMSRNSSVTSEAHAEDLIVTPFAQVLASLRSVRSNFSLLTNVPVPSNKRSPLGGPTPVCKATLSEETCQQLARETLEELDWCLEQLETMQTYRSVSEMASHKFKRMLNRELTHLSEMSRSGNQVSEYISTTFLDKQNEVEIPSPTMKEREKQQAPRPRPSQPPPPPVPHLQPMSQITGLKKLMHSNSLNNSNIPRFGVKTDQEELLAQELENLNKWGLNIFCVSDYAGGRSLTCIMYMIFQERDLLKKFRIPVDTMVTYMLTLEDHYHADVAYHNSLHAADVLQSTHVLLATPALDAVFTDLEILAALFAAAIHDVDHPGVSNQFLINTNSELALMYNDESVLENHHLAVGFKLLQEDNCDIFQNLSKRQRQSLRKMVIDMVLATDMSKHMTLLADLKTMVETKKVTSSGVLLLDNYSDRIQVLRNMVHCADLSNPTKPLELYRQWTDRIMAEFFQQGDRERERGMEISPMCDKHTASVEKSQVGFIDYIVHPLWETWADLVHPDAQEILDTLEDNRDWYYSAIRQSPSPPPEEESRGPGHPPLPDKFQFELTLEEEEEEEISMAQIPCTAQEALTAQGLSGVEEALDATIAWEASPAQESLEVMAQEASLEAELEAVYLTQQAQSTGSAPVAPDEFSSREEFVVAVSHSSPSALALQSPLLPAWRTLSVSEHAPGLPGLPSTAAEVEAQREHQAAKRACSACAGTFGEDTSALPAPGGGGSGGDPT
# Procedure, shortened: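 Cell-free recombinant human PDE4A1 with fluorescent substrate; product separated by electrophoretic mobility shift, 1 h. Screened at 25 uM, then up to 50 uM in concentration-response; loss of signal fitted against DMSO.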
# [3] = molecular target: human IkappaB Kinase alpha (IKKa), CHUK (gene 1147) (UniProt O15111); assay: NVS_ENZ_hIKKa: NovaScreen (NVS) Enzymatic Assay for human IkappaB Kinase alpha (IKKa) (AID 2283167)
# Procedure, shortened: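 Cell-free recombinant human IKKa with fluorescent substrate, product separated by electrophoretic mobility shift; read 1 hour after dosing. Primary screen duplicate at 25 uM, actives then concentration-response up to 50 uM; loss of signal relative to DMSO.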
# [4] = molecular target: human MAP Kinase-Activated Protein Kinase 2 (MAPKAPK2), MAPKAPK2 (gene 9261) (UniProt P49137); assay: NVS_ENZ_hMAPKAPK2: NovaScreen (NVS) Enzymatic Assay for human MAP Kinase-Activated Protein Kinase 2 (MAPKAPK2) (AID 2283178)
# human MAP Kinase-Activated Protein Kinase 2 (MAPKAPK2), MAPKAPK2 (gene 9261), sequence (P49137 whole entry, looked up): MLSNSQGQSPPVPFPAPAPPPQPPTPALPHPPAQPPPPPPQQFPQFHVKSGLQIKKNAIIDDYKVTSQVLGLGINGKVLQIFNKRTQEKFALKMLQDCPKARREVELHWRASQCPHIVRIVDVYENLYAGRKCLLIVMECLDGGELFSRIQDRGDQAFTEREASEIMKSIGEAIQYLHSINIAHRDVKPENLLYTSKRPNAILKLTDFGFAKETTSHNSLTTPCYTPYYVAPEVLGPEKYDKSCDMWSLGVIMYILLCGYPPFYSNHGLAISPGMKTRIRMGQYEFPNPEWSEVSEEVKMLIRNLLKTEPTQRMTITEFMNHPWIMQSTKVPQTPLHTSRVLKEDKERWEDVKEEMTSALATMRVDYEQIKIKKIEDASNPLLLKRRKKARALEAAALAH
# Procedure, shortened: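 Cell-free recombinant human MAPKAPK2 activity measured by fluorescence with electrophoretic mobility shift separation of substrate and product, 1 hr after dosing. Loss of signal versus DMSO; primary screen at 25 uM, concentration-response up to 50 uM.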
# [5] = molecular target: Collagenase 3 (Homo sapiens) (UniProt P45452); assay: NVS_ENZ_hMMP13: NovaScreen (NVS) Enzymatic Assay for human Matrix Metalloproteinase-13 (MMP13) (AID 2283182)
# Procedure, shortened: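 Recombinant MMP13 cleaving fluorescent substrate, cell-free, measured 1 h after dosing. Primary duplicate screen at 25 uM; actives tested in concentration-response up to 50 uM; loss of signal relative to DMSO.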
# [6] = molecular target: human Matrix Metalloproteinase-9 (MMP9), MMP9 (gene 4318) (UniProt P14780); assay: NVS_ENZ_hMMP9: NovaScreen (NVS) Enzymatic Assay for human Matrix Metalloproteinase-9 (MMP9) (AID 2283190);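 note: cell-free recombinant MMP9 protease activity read by fluorescent substrate signal; active means inhibition seen as loss of fluorescence signal versus DMSO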
# human Matrix Metalloproteinase-9 (MMP9), MMP9 (gene 4318), sequence (P14780 whole entry, looked up): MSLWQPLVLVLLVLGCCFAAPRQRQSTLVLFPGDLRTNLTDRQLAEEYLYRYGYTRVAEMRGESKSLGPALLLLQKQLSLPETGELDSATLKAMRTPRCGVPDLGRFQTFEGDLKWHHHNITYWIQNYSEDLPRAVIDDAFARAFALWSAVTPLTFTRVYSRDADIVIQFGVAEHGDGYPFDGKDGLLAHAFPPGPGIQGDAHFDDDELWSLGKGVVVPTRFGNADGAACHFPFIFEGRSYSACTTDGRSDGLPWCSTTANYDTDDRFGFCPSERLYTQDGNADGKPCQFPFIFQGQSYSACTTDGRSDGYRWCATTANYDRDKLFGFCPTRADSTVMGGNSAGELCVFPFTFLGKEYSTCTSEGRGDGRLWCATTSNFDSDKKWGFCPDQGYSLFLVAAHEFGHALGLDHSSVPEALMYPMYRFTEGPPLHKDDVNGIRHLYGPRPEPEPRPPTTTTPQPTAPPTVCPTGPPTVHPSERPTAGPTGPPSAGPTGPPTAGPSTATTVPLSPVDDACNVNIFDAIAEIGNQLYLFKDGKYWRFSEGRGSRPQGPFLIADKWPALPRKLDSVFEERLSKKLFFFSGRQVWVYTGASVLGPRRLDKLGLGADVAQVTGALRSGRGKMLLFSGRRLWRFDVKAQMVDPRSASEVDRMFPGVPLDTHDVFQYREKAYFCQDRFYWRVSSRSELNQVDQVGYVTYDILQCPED
# Procedure, shortened: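 Extracted enzyme, fluorescent substrate, 1 h post-dose read. Single conc 25 uM in duplicate, then concentration series for actives. Activity = signal loss relative to DMSO negative control.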
# [7] = molecular target: human Matrix Metalloproteinase-2 (MMP2), MMP2 (gene 4313) (UniProt P08253); assay: NVS_ENZ_hMMP2: NovaScreen (NVS) Enzymatic Assay for human Matrix Metalloproteinase-2 (MMP2) (AID 2283184)
# Procedure, shortened: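 Cell-free recombinant MMP2 activity with a fluorescent substrate, read 1 h after dosing. Primary screen in duplicate at 25 uM; actives then run in concentration series; loss of signal fitted versus DMSO.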
# [8] = molecular target: human Insulin Receptor (InsR), INSR (gene 3643) (UniProt P06213); assay: NVS_ENZ_hInsR: NovaScreen (NVS) Enzymatic Assay for human Insulin Receptor (InsR) (AID 2283168)
# human Insulin Receptor (InsR), INSR (gene 3643), sequence (P06213 whole entry, looked up): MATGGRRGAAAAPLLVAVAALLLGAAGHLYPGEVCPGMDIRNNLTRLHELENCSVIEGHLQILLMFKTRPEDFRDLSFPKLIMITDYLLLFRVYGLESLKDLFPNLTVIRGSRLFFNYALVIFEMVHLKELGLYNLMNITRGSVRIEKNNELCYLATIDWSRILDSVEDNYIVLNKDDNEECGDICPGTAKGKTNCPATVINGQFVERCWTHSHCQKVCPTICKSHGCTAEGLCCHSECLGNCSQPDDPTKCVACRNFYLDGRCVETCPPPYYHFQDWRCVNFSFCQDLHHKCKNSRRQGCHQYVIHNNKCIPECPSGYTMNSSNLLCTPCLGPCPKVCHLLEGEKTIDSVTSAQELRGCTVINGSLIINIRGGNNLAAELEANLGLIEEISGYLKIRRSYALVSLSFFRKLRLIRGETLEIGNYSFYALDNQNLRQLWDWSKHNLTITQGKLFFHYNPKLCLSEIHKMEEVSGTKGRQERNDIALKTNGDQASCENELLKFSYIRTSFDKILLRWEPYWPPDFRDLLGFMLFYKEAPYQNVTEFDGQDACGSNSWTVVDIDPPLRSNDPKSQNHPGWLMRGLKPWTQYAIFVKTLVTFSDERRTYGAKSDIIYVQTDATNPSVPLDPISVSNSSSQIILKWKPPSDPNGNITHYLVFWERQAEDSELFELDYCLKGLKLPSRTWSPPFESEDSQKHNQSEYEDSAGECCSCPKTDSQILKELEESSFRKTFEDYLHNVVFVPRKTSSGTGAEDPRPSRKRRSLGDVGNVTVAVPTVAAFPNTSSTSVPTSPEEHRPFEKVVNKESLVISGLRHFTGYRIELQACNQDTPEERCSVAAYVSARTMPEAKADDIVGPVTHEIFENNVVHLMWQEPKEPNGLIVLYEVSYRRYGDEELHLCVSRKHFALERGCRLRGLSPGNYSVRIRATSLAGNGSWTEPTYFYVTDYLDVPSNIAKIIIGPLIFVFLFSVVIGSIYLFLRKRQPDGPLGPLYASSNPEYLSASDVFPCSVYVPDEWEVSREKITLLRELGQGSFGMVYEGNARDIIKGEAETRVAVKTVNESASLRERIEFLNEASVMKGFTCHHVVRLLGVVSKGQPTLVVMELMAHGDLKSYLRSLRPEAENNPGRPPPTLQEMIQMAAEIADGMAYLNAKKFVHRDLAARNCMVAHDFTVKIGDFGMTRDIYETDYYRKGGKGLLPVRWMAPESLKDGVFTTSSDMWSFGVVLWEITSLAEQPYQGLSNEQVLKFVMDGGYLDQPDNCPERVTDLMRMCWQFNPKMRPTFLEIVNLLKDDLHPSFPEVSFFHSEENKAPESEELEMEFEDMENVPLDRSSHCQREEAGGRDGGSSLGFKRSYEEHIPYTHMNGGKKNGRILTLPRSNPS
# Procedure, shortened: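 Fluorescent substrate phosphorylation by recombinant kinase, product resolved by electrophoretic mobility shift, read 1 h after dosing. Screened in duplicate at 25 uM; hits (e.g., 30% inhibition) run in concentration-response to 50 uM; DMSO as baseline.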
# [9] = molecular target: human Janus Kinase 2 (Jak2), JAK2 (gene 3717) (UniProt O60674); assay: NVS_ENZ_hJak2: NovaScreen (NVS) Enzymatic Assay for human Janus Kinase 2 (Jak2) (AID 2283169)
# Procedure, shortened: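 Cell-free recombinant human JAK2 enzyme activity assay, fluorescence/electrophoretic mobility shift read 1 h after dosing. Screened in duplicate at 25 uM, then concentration-response up to 50 uM; activity as signal loss relative to DMSO.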
# [10] = molecular target: Glycogen synthase kinase-3 beta (Homo sapiens) (UniProt P49841); assay: NVS_ENZ_hGSK3b: NovaScreen (NVS) Enzymatic Assay for human Glycogen Synthase Kinase-3 beta (GSK3b) (AID 2283165)
# Glycogen synthase kinase-3 beta (Homo sapiens), sequence (P49841 whole entry, looked up): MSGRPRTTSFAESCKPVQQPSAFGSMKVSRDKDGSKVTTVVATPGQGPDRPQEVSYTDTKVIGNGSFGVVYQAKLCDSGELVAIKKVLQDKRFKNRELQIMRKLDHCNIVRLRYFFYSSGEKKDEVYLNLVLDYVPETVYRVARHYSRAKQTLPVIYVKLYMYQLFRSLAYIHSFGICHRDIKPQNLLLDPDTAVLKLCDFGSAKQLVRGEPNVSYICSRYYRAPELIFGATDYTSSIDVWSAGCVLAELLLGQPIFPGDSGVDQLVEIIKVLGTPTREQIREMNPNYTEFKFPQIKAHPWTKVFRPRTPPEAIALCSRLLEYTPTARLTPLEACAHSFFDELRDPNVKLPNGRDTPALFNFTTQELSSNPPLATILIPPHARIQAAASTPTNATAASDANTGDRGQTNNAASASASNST
# Procedure, shortened: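 Recombinant enzyme with specific fluorescent substrate, 1 h, product separated by electrophoretic mobility shift. Primary duplicate screen at 25 uM; actives (e.g. 30% inhibition) followed in singleton concentration-response to 50 uM. Signal loss fitted versus DMSO.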
# [11] = molecular target: Mitogen-activated protein kinase 3 (Homo sapiens) (UniProt P27361); assay: NVS_ENZ_hMAPK3: NovaScreen (NVS) Enzymatic Assay for human Mitogen-Activated Protein Kinase 3 (MAPK 3) (AID 2283177)
# Procedure, shortened: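 Cell-free enzymatic assay with recombinant protein and specific substrate; fluorescence and electrophoretic mobility shift read-out 1 h after dosing. Primary screen duplicate at 25 uM; actives then run in concentration-response up to 50 uM, loss of signal versus DMSO.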
# [12] = molecular target: human Matrix Metalloproteinase-7 (MMP7), MMP7 (gene 4316) (UniProt P09237); assay: NVS_ENZ_hMMP7: NovaScreen (NVS) Enzymatic Assay for human Matrix Metalloproteinase-7 (MMP7) (AID 2283183)
# human Matrix Metalloproteinase-7 (MMP7), MMP7 (gene 4316), sequence (P09237 whole entry, looked up): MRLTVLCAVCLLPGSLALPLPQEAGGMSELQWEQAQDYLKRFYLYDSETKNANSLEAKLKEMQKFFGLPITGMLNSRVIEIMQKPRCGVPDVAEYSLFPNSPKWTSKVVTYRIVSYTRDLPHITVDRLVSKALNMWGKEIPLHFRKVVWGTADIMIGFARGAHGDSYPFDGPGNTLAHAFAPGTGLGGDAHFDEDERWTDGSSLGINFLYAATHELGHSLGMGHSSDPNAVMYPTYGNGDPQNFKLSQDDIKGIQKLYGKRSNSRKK
# Procedure, shortened: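 Cell-free fluorescence enzymatic assay read 1 h after compound addition, activity loss analyzed against DMSO. Primary duplicate testing at 25 uM; compounds meeting threshold rerun in singleton concentration-response up to 50 uM.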
# [13] = molecular target: human NIMA (Never In Mitosis Gene A)-Related Kinase 2 (NEK2), NEK2 (gene 4751) (UniProt P51955); assay: NVS_ENZ_hNEK2: NovaScreen (NVS) Enzymatic Assay for human NIMA (Never In Mitosis Gene A)-Related Kinase 2 (NEK2) (AID 2283188)
# human NIMA (Never In Mitosis Gene A)-Related Kinase 2 (NEK2), NEK2 (gene 4751), sequence (P51955 whole entry, looked up): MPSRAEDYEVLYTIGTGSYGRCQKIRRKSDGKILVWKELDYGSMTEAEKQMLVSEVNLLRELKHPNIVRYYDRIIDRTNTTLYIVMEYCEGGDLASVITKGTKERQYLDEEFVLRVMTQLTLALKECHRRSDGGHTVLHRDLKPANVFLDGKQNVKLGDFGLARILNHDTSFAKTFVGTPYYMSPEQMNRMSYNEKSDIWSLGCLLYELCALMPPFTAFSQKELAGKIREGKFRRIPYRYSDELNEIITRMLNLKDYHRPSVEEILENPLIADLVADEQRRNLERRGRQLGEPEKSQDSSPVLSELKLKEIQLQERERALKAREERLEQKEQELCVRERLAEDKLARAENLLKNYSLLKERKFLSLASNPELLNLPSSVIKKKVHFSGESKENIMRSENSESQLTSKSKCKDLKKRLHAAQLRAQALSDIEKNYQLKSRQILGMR
# Procedure, shortened: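 Cell-free NEK2 enzyme activity after 1 h exposure, read by fluorescence with electrophoretic mobility shift separating substrate and product. Primary screen in duplicate at 25 uM; actives then run as concentration series. Loss of signal versus DMSO scored.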
# [14] = molecular target: human Phosphodiesterase 5 (PDE5), PDE5A (gene 8654) (UniProt O76074); assay: NVS_ENZ_hPDE5: NovaScreen (NVS) Enzymatic Assay for human Phosphodiesterase 5 (PDE5) (AID 2283194)
# Procedure, shortened: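 Recombinant human PDE5 with specific substrate, read 1 h after dosing by fluorescence with electrophoretic mobility-shift separation of substrate and product. Initial single-concentration duplicate screen at 25 uM, actives followed in concentration series; loss of activity versus DMSO.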
# [15] = molecular target: human Matrix Metalloproteinase-1 (MMP1), MMP1 (gene 4312) (UniProt P03956); assay: NVS_ENZ_hMMP1: NovaScreen (NVS) Enzymatic Assay for human Matrix Metalloproteinase-1 (MMP1) (AID 2283181)
# human Matrix Metalloproteinase-1 (MMP1), MMP1 (gene 4312), sequence (P03956 whole entry, looked up): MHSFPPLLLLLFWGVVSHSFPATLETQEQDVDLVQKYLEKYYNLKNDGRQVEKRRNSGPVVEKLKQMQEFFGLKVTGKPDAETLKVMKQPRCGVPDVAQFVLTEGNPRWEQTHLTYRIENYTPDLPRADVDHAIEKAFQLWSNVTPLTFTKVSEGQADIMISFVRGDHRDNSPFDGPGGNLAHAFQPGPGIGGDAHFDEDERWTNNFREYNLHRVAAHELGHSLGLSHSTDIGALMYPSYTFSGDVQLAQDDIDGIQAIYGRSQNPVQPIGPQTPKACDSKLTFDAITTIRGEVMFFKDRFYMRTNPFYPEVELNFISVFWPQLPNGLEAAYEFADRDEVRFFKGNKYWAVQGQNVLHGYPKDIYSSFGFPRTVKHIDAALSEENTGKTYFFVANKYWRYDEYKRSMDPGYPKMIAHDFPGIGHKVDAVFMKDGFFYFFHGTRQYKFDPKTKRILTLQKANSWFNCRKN
# Procedure, shortened: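 Human MMP1 enzyme activity measured by fluorescence 1 h after dosing, cell-free, with a specific substrate. Screened in duplicate at 25 uM; hits (e.g. 30% inhibition) run in concentration-response up to 50 uM; loss of signal versus DMSO.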
smiles,measurement,setting,value
CC(C)(C)C(O)/C(=C\c1ccc(Cl)cc1Cl)n1cncn1 (configuration not stated),outcome,[1],inactive
CCOc1nc(NC)nc(NC(=O)NS(=O)(=O)c2ccccc2C(=O)OC)n1,AC50,[2],14.8 µM (active)
O=C(O)COc1ccc(Cl)cc1Cl,outcome,[3],inactive
Cc1cc(C)nc(NC(=O)NS(=O)(=O)c2ccccc2C(=O)OC2COC2)n1,AC50,[4],18.6 µM (active)
O=C(Nc1ccccc1)Nc1cnns1,outcome,[5],inactive
CN1CSC(=S)N(C)C1,outcome,[6],inactive
CCC(C)(C)C(=O)OC1=C(c2ccc(Cl)cc2Cl)C(=O)OC12CCCCC2,outcome,[7],inactive
COC(=O)c1ccccc1CS(=O)(=O)NC(=O)Nc1nc(OC)cc(OC)n1,outcome,[8],inactive
same,outcome,[9],inactive
N#Cc1c(Cl)c(Cl)c(Cl)c(C#N)c1Cl,AC50,[10],25 µM (active)
same,outcome,[11],inactive
same,outcome,[12],inactive
same,outcome,[13],inactive
same,AC50,[14],31.8 µM (active)
Oc1ccc(Cl)cc1Cc1ccccc1,outcome,[10],inactive
same,outcome,[4],inactive
same,AC50,[15],6.03 µM (active)
same,outcome,[15],inactive
same,AC50,[12],6.41 µM (active)
same,outcome,[6],inactive
same,outcome,[2],inactive
same,outcome,[14],inactive
